Results published in PubChem BioAssay (NCATS).
Values without a mark were called inactive. Calls of active or inactive are those of the source. The call rests on the fitted dose curve; in most records, active means well fitted curve in the direction sought with a large enough effect; inconclusive means small, poorly fitted or top-dose-only effect, or another doubt; inactive means no such curve, though single readings can be large or run the other way.

target: Alpha-galactosidase (Coffea arabica) (UniProt Q42656); experiment: Counterscreen for Glucocerebrosidase Inhibitors: qHTS Assay for Coffee Bean alpha-Galactosidase at pH 4.5 (AID 957); conditions: purified coffee bean alpha-galactosidase, fluorogenic substrate; series mostly up to 76.9 µM; activity change, negative = inhibition: at the top concentration;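 further: plate controls were enzyme alone for no effect and no enzyme for full effect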
Sequence (Q42656 whole entry, looked up): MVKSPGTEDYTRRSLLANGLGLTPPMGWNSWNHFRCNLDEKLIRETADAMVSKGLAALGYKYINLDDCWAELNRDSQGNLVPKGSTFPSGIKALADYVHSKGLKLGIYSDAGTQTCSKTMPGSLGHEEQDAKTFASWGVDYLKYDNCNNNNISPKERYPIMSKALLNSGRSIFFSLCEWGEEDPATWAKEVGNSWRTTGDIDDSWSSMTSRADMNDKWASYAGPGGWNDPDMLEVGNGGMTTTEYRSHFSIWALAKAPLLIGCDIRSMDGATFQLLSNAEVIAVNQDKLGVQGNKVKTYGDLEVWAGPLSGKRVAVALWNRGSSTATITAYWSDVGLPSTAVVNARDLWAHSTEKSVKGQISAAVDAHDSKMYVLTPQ
Method in brief: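 AC50 values derive from Hill-equation modeling of concentration-response data, normalized to no-enzyme and full-activity controls. The pH 4.5 citrate assay used 2 nM coffee bean enzyme and 80 uM fluorogenic substrate for 20 min.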

| SMILES | activity change, negative = inhibition [%] | outcome |
| --- | --- | --- |
| CC[N+](C)(C)c1cccc(O)c1 | -2.86 | – |
| Cc1ccc(S(=O)(=O)NC(=O)NN2CCCCCC2)cc1 | -1.24 | – |
| CN(C)C(=O)C(CCN1CCC(O)(c2ccc(Cl)cc2)CC1)(c1ccccc1)c1ccccc1 | -5.5 | – |
| NS(=O)(=O)c1cc2c(cc1Cl)NC=NS2(=O)=O | -2.1 | – |
| CN(C)c1nc(N(C)C)nc(N(C)C)n1 | -0.867 | – |
| OCCN1CCN(CCCN2c3ccccc3Sc3ccc(C(F)(F)F)cc32)CC1 | -5.43 | – |
| Cc1oncc1C(=O)Nc1ccc(C(F)(F)F)cc1 | 3.58 | – |
| CC(C)NCC(O)COc1cccc2[nH]ccc12 (stereo unspecified) | -1.1 | – |
| CCCCc1oc2ccccc2c1C(=O)c1cc(I)c(OCCN(CC)CC)c(I)c1 | -7.33 | – |
| Cn1cnc([N+](=O)[O-])c1Sc1ncnc2nc[nH]c12 | -1.13 | – |
| Nc1nc2c(ncn2COCCO)c(=O)[nH]1 | 1.55 | – |
| O=c1[nH]cc(F)c(=O)[nH]1 | 0.37 | – |
| CN1CCN(C2=Nc3ccccc3Oc3ccc(Cl)cc32)CC1 | 0.313 | – |
| Cc1cn([C@H]2C=C[C@@H](CO)O2)c(=O)[nH]c1=O | -0.871 | – |
| CCCN(CCC)CCc1cccc2c1CC(=O)N2 | -2.89 | – |
| CCN(CC)CCNC(=O)c1cc(Cl)c(N)cc1OC | -2.61 | – |

| SMILES | activity change, negative = inhibition [%] | outcome |
| --- | --- | --- |
| CC1(C)NC(=O)N(c2ccc([N+](=O)[O-])c(C(F)(F)F)c2)C1=O | -4.57 | – |
| NC[C@H](O)c1ccc(O)c(O)c1 | – | inactive |
| CN(C)CCCN1c2ccccc2CCc2ccc(Cl)cc21 | -5.04 | – |
| OCCN1CCN(CCCN2c3ccccc3Sc3ccc(Cl)cc32)CC1 | 0.188 | – |
| CCOC(=O)c1ncn2c1CN(C)C(=O)c1cc(F)ccc1-2 | -0.426 | – |
| CN1CCN(CCCN2c3ccccc3Sc3ccc(Cl)cc32)CC1 | -0.79 | – |
| CN(C)CCC[C@@]1(c2ccc(F)cc2)OCc2cc(C#N)ccc21 | 0.234 | – |
| CN1CCN(CCCN2c3ccccc3Sc3ccc(C(F)(F)F)cc32)CC1 | -2.19 | – |
| CN(C)CCCN1c2ccccc2Sc2ccc(Cl)cc21 | -6.46 | – |
| Nc1nc(N)c2nc(-c3ccccc3)c(N)nc2n1 | 114 | – |
| COc1ccc(Cl)cc1C(=O)NCCc1ccc(S(=O)(=O)NC(=O)NC2CCCCC2)cc1 | 1.42 | – |
| CCN(CC)CCOC(=O)C1(C2CCCCC2)CCCCC1 | -7.38 | – |
| Cc1nc2n(c(=O)c1CCN1CCC(c3noc4cc(F)ccc34)CC1)CCCC2 | 0.568 | – |
| CCC1(c2ccccc2)C(=O)NCNC1=O | -1.05 | – |
| Clc1ccc2c(c1)C(N1CCNCC1)=Nc1ccccc1O2 | -0.545 | – |
